Screening data: PubChem BioAssay, National Center for Advancing Translational Sciences (NCATS)
RGS12 GoLoco inh = inhibitors of human Gai1-RGS12 GoLoco interaction (red fluorophore) | P63096 | Gai1:RGS12 GoLoco peptide FP, rhodamine, 10 min | Potency, µM (highest dose often 61.6 µM), most hits filed as inhibitors | 230,000 tested, 0.44% active; active = well fitted inhibition curve with a large enough effect, not every such curve was filed as active; inactive = no such curve, though single readings can be large or run the other way; also: nearly all actives have a fitted effect of over 30% in size
TR SRC2 fluor cs = Texas Red fluorescence interference in TRb-SRC2 counter-screen; TRb/SRC2 Texas Red total fluorescence interference; 280,000 tested, 0.29% active; Potency, µM (series often up to 106 µM); active = well fitted curve in either direction with a large enough effect; inconclusive = small, poorly fitted or top-dose-only effect
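Human TRb ligand-binding domain at 0.6 uM with 20 nM Texas Red SRC2 peptide in Tris buffer containing 1 uM T3 and 5% DMSO, incubated with compound 5 h at ambient temperature. Total fluorescence (555/632 nm) calculated as parallel + 2 × perpendicular.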
Epigenetic derep = epigenetic control regulation, reporter derepression; murine LDR cells, GFP reporter derepression, 30 h; Potency, µM (top dose mostly 53.9 µM), most hits filed as activators; 280,000 tested, 0.2% active; AID 1865; also: nearly all actives have a fitted effect of over 60% in size
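In this reporter-derepression format, murine cells bearing a silenced integrated CMV-GFP locus incubate with test compound (30 h, 37 C), then are washed and imaged; fluorescent objects of 20–120 um count as induced cells.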
CBFb-RUNX1 inh = blocks binding between human CBF-beta and RUNX1; Q01196+Q13951; AlphaScreen CBFb-His/RUNX1-biotin binding, biochemical; Potency, µM (series often up to 59.8 µM), actives largely listed as inhibitors; 230,000 tested, under 10 active; AID 1477
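CBFb-His/RUNX1-biotin, 30 nM each, preincubated 20 min RT; compound 15 min RT; Ni + streptavidin beads 50 ng each, 90 min RT; AlphaScreen read.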
TRb-SRC2 inh = TRbeta-SRC2 interaction inhibition | Potency, µM (top dose mostly 106 µM), hits mostly inhibitors | TRbeta-SRC2 peptide binding, fluorescence polarization; receptor liganded with 1 µM T3 | 280,000 tested, 0.065% active; also: nearly all actives have a fitted effect of over 50% in size
Target sequence (P10828 whole entry, looked up): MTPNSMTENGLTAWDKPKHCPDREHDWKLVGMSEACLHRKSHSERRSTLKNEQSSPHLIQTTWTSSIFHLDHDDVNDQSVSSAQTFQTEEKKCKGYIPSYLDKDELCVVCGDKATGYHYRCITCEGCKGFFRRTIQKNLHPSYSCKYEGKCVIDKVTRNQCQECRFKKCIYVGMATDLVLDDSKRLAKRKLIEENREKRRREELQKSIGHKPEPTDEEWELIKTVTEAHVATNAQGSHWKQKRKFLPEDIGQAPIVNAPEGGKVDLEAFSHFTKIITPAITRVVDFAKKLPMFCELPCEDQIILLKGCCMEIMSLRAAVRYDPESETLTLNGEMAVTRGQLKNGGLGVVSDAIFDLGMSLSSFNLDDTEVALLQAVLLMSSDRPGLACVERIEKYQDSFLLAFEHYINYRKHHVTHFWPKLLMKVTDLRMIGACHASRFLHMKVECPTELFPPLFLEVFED
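Human TRb ligand-binding domain (0.6 uM) is mixed with 20 nM Texas Red SRC2 peptide and 1 uM T3; after compound addition and 5 hr at ambient temperature, polarization is measured and normalized to unbound and bound controls.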
Numbers stand for hits; n = inactive; u = inconclusive; x = no result shown; ! = not active in a repeat; [ ] = dose if it differs, or a comment. Rows were chosen to be rich in hits. Some 0.71% of all compounds tested hit in one or more screens of this group. Unless noted, calls follow the shape of the dose curve; as a rule, active = well fitted curve in the direction sought with a large enough effect; inconclusive = small, poorly fitted or top-dose-only effect, or another doubt; inactive = no such curve, though single readings can be large; an effect the other way counts as inactive or inconclusive.

SMILES	RGS12 GoLoco inh	TR SRC2 fluor cs	Epigenetic derep	CBFb-RUNX1 inh	TRb-SRC2 inh
CC(=O)N1CCc2c(sc(NC(=O)CSc3ccc(F)cc3)c2-c2nc3ccccc3s2)C1	x	n	n	x	n
Cc1ccc(C)c(N2CCN(c3ncnc4c3nc3n4CCCC3)CC2)c1	x	20µM[quencher]	n	x	n
CC[n+]1cccc(-c2nc3ccccc3s2)c1	10µM	n	n	n	n
O=C1c2ccccc2-c2onc3ccc(NCCCn4ccnc4)c1c23	n	44.7µM[fluorescent]	n	u	15.8µM
Cc1ccc(C(=O)NCCCNc2ccc(C(F)(F)F)cc2[N+](=O)[O-])cc1	n	u	n	n	n
O=c1[nH]c(=O)c2[nH]cnc2[nH]1	x	n	x	x	n
O=C(O)c1ccccc1-c1c2ccc(=O)cc-2oc2cc(O)ccc12	0.4µM	n	n	n	n
Cc1ccc(-c2nc3cccnc3s2)cc1NC(=O)Cc1ccccc1	x	100µM[quencher]	n	x	n
CC(C)(C)COS(=O)OCC(C)(C)C	n[14.2 µM]	x	x	x	x
O=S(=O)(/N=C/c1c(O)ccc2ccccc12)c1cccs1	n	u	n	n	28µM
COc1ccccc1CNc1ccnc(-c2ccc(N(C)C)cc2)n1	n	x	x	x	x
O=C=NC1CCC(CC2CCC(N=C=O)CC2)CC1 (centres undefined)	x	n	x	x	n
CC[C@@H](c1ccccc1)n1c(=O)n2n(c1=O)[C@H]1[C@H](O)[C@H]3O[C@H]3C(=O)[C@H]1CC2	x	n[11.2 µM]	n[10.1 µM]	n[13.1 µM]	n[11.2 µM]
O=C(c1ccccc1)c1c2c(cc3sc4ccccc4[n+]13)-c1cccc3cccc-2c13	1.3µM	n	11µM	u	n
CN(CC(=O)NCc1ccc(F)cc1)S(=O)(=O)c1ccc2[nH]c3c(c2c1)CCCC3	x	17.8µM[quencher]	n	x	n
Cn1c(=O)c2[nH]c(-c3ccccc3Cl)c(O)c2n(C)c1=O	2µM	n	n	n	n
CCCCOc1ccc(C(=O)N2CCN(CCc3ccncc3)CC2)cc1	x	6.3µM[quencher]	n	x	n
CCCn1c2ccccc2c2cnn(CC(=O)Nc3cc(OC)c(OC)c(OC)c3)c(=O)c21	x	18µM[quencher]	n	x	n
C[N+]1(CCCC[N+]2(C)CCCCCCC2)CCCCCCC1	n[14.2 µM]	x	x	x	x
C=CC(=O)OCCOc1ccccc1	x	n	x	x	u
CC(C)C(=O)OC(=O)C(C)C	x	n	x	x	n
COc1c(O)cc2oc(-c3ccc(O)cc3)cc(=O)c2c1O	n	n	n	n	n
O=C(NCCCNc1ccc(C(F)(F)F)cc1[N+](=O)[O-])c1ccc(F)cc1	n	n	18µM	n	n
CCN1C(=O)/C(=C2/Sc3ccc(OC)cc3N2C)SC1=Nc1ccc(OC)cc1	n	n	n	n	n
O=Nc1c(O)[nH]c2ccc(F)cc12	n	n	n	n	n
SMILES	RGS12 GoLoco inh	TR SRC2 fluor cs	Epigenetic derep	CBFb-RUNX1 inh	TRb-SRC2 inh
O=C(NCC(c1cccnc1)N1CCc2ccccc2C1)C(=O)Nc1ccc(F)cc1F (centres undefined)	x	2.82µM[quencher]	n	x	u
COc1cccc(CNC(=O)C2CCN(c3ncnc4c3nc3n4CCCCC3)CC2)c1	x	20µM[quencher]	n	x	n
Cc1nc2c3ccccc3nc(NNC(=O)CCC(=O)N3CCN(c4cc(Cl)ccc4C)CC3)n2n1	x	n	n	x	n
C=CCN1C(=O)/C(=C2/Sc3ccc(OC)cc3N2C)SC1=Nc1cccc(O)c1	n	n	10µM	n	n
Cc1cc(/C=N/Nc2ccc([N+](=O)[O-])cn2)c(C)n1-c1ccc(C(=O)O)cc1	n	n	n	u	n
CCc1cccc(C)c1NC(=O)CN1C(=O)C2(SCC(=O)N2c2cccc(F)c2)c2ccccc21 (centres undefined)	x	20µM[quencher]	n	x	n
Cc1cc(O)c(C=O)c2c1C(=O)Oc1c(CO)c(O)c3c(c1O2)C(O)OC3=O (centres undefined)	11µM	11µM[quencher]	n	x	u
CCOC(=O)c1ccc2c(c1)n(CCO)c(C)[n+]2CC	1.58µM	n	n	n	n
